According to PubChem BioAssay (NCI):
About 83,000 compounds went through this panel and 20% of them were active in at least one assay; those are over-represented in the sample as a whole.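 Each cell line was grown in a 96-well plate and treated with one concentration of compound for 48 hours. Values below 10 were considered active.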 Values without a mark were called inactive. Activity calls are given as the source filed them.

These compounds were tested on UO-31 renal (assay: NCI-60 one-dose screen, 48 h (100 = growth as untreated, 0 = no growth, -100 = all killed)). Conditions: 10 µM unless noted.

| SMILES | growth |
| --- | --- |
| CC1(C)[C@@H](O[C@@H]2OC[C@@H](O[C@@H]3O[C@H](CO)[C@@H](O)[C@H](O)[C@H]3O[C@@H]3OC[C@@H](O)[C@H](O)[C@H]3O)[C@H](O)[C@H]2O[C@@H]2O[C@H](CO)[C@@H](O)[C@H](O)[C@H]2O)CC[C@]2(C)[C@H]3CC[C@]45OC[C@@]6(CC[C@](C)(C=O)C[C@H]64)[C@H](O)C[C@@]5(C)[C@]3(C)CC[C@@H]12 | -88.7% (active) |
| O=C(CCl)NNc1nccc(Nc2ccc(S(=O)(=O)Nc3ccncc3)cc2)n1 | 63.3% |
| CS(=O)(=O)Nc1cc(-c2ccc3ncc(C#N)c(Nc4ccc(F)c(Cl)c4)c3c2)cnc1Cl | -6.94% (active) |
| Cc1[nH]c(C2CC(c3ccc(C(F)(F)F)c(F)c3)=NN2c2ccccc2)c(C)c1C(=O)NCC(F)(F)F (stereo not given) | 58.8% |
| O=P(O)(O)OCC1OC(n2cnc3c(NCc4ccco4)ncnc32)C(O)C1O (stereo not given) | -6.51% (active) |
| C=CN(C(=O)N1CCN(c2cc3c(cc2F)c(=O)c(C(=O)O)cn3C2CC2)CC1)c1nc(-c2ccc(OC)cc2)cs1 | 15.5% |
| CC(=O)Oc1ccc(OC(C)=O)c2ccccc12 | 23.7% |
| O=C1c2ccccc2C(=O)c2c1cc1c(c2[N+](=O)[O-])OCO1 | -3.07% (active) |
| Cc1cccc2c1C[C@@]1(C2=O)C(c2ccc(C(C)(C)C)cc2)=NOS1=O (stereo not given in full) | 77.1% |
| COc1cccc(Nc2ncnc3cc(NC(=O)CCl)ccc23)c1 | -93.9% (active) |
| NC(N)=NS(=O)(=O)c1ccc(NC2=C(I)C(=O)c3ncccc3C2=O)cc1 | 75.1% |
| Cc1c(CN)cc(-c2ccc(Cl)cc2)n1-c1ccccc1 | 59.2% |
| O=C1Nc2ccccc2C1(c1c[nH]c2ccccc12)c1c[nH]c2ccccc12 | 33.6% |
| CCn1c(-c2cc3c([nH]c4ccccc43)c(-c3cccc(O)c3)n2)n[nH]c1=S | 47.3% |
| CCN(CC)c1ccc(/C=N/NC(=O)Cc2ccc(Nc3ccnc(C(F)(F)F)c3)cc2)c(O)c1 | 20.3% |
| COc1ccc2c(c1)c(-c1nc(-c3c[nH]c4ncccc34)cs1)cn2CCCN1CCOCC1 | 11.9% |
| CNC(C)[C@H]1CCC2C3CC=C4C(=O)[C@@H](NC(=O)C=C(C)C)CC[C@]4(C)C3CC[C@@]21C (stereo not given in full) | -35.5% (active) |
| CN(Cc1ccccc1)c1nc(Cl)c(C2CC(c3ccccc3)=NN2c2ccccc2)s1 (stereo not given) | 81.5% |
| N#CC1=C(N)Oc2ccc3ccccc3c2C1c1ccc([N+](=O)[O-])cc1 (stereo not given) | 51.1% |
| COc1ccc(C(=O)Cn2c(C(=O)c3ccc(OC)cc3)nc3ccccc32)cc1 | 35.4% |

| SMILES | growth |
| --- | --- |
| CC1C(/C=N/NC(N)=S)C(C#N)(C#N)C1(C#N)C#N (stereo not given) | 82.4% |
| O=C(Cc1ccc(/C=C/C(=O)c2ncc[nH]2)cc1)Nc1cc(C(F)(F)F)cc(C(F)(F)F)c1 | 62.9% |
| CCOC(=O)c1ccccc1-c1c2ccc(=[N+](C)C)cc-2oc2cc(N(C)C)ccc12 | 52.1% |
| CCN1C(=O)N(CC)C2C1NN=c1s/c(=C\c3ccc(C(F)(F)F)cc3)c(=O)n12 (stereo not given) | 34.3% |
| Cc1nn(-c2ccccc2)c(N)c1N=C1NC(=O)/C(=C/c2ccc(Br)cc2)S1 | 72.1% |
| O=C(c1c[nH]c2ccccc12)c1n[nH]c(=S)n1-c1cccc(Br)c1 | 86.6% |
| Cc1ccc(/C=C/C(=O)Nc2ncc(Cc3ccc(F)cc3)s2)o1 | 40.4% |
| O=C1/C(=C\c2cccc3nccnc23)SC(=S)N1CCc1ccc(O)cc1 | 62.1% |
| COc1cccc(/C=C/C(=O)c2cccc(Nc3nc(Nc4ccccc4)nc(Nc4ccccc4)n3)c2)c1 | 56.9% |
| C=C1C(=O)O[C@H]2[C@H]1CC/C(COC(=O)c1cc3cc(Cl)ccc3[nH]1)=C\CC[C@@]1(C)O[C@@H]21 | -93.6% (active) |
| COc1ccc(Cn2cc(C(=O)N=Nc3c(O)[nH]c4c(C)cccc34)nn2)cc1 | 14.9% |
| NC(=O)c1cnc(Nc2cccc(N)c2)nc1NCCCNC(=O)C1CCC1 | 27.8% |
| CC1=C2[C@@H](CC1)[C@]1(C)O[C@@](C3CCCCC3)(C[C@H]1OC(=O)CO)[C@H]2OC(=O)/C=C/c1ccccc1 | -5.9% (active) |
| O=C(Nc1cnc(Nc2ccc(N3CCOCC3)nc2)nc1Oc1ccc(C(F)(F)F)cc1)c1ccncc1 | 98.4% |
| Cc1c2cccnc2c(C)c2c1c1cc(CO)ccc1n2C | 17.9% |
| CCN1CCN(CC(=O)Nc2ccc(-c3cn4c(n3)sc3cc(Oc5ccnc(C(=O)NC)c5)ccc34)cc2)CC1 | 60.1% |
| COc1cc(OC)c2sc(-c3ccc(-n4cncc4-c4cc(OC)c(OC)c(OC)c4)cc3)nc2c1 | 41% |
| Ic1ccccc1I | 78.6% |
| CCC1S/C(=N\N=C(\C)c2cc3cc(Cl)ccc3o2)N(c2ccccc2)C1=O (stereo not given) | 145% |
| CN(CCCNC(=O)CCOCCOCCOCCNC(=O)Cc1ccc2ccc3cccc4ccc1c2c34)CCCNc1cc(-c2ccc3ccccc3c2)nc2ccccc12 | -73.4% (active) |
